These results are taken from ChEMBL document CHEMBL1961873, “Compounds: GSK PKIS; Assays: Nanosyn kinase panel” (2012).

Test [1] concerns the target Protein kinase C gamma type (Homo sapiens) (UniProt P05129). To be noted: at 1 µM.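 Further: each value is an averaged percent inhibition of the enzyme.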
The target in test [2] is T1, Protein kinase C iota type (Homo sapiens) (UniProt P41743).
T1 sequence (whole entry): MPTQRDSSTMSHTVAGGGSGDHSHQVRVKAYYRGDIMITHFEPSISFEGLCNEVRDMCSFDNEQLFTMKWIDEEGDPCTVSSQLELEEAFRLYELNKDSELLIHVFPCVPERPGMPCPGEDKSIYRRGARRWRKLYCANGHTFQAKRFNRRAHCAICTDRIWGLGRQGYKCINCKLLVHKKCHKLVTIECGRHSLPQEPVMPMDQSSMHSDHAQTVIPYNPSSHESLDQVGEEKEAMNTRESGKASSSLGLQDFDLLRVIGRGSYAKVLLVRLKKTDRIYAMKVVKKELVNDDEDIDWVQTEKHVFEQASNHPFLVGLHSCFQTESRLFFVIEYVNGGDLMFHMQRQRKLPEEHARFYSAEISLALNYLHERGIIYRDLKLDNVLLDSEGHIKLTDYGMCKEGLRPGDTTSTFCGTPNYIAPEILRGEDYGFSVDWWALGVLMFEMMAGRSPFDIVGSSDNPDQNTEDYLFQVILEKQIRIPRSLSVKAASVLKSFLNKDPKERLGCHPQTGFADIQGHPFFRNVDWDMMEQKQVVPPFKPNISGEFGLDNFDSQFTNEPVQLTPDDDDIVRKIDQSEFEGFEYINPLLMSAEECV
To be noted: at 0.1 µM.

For test [3], the target named is T1, Protein kinase C iota type (Homo sapiens). The note with it: at 1 µM.
Test [4] addresses Protein kinase C theta type (Homo sapiens) (UniProt Q04759). To be noted: at 0.1 µM.
Test [5] shares this target. To be noted: at 1 µM.
The target in test [6] is Protein kinase C beta type (Homo sapiens) (UniProt P05771). The note with it: at 0.1 µM.
Test [7] shares this target. The note with it: at 1 µM.
Test [8] has as its target T2, Serine/threonine-protein kinase D1 (Homo sapiens) (UniProt Q15139).
T2 sequence (whole entry): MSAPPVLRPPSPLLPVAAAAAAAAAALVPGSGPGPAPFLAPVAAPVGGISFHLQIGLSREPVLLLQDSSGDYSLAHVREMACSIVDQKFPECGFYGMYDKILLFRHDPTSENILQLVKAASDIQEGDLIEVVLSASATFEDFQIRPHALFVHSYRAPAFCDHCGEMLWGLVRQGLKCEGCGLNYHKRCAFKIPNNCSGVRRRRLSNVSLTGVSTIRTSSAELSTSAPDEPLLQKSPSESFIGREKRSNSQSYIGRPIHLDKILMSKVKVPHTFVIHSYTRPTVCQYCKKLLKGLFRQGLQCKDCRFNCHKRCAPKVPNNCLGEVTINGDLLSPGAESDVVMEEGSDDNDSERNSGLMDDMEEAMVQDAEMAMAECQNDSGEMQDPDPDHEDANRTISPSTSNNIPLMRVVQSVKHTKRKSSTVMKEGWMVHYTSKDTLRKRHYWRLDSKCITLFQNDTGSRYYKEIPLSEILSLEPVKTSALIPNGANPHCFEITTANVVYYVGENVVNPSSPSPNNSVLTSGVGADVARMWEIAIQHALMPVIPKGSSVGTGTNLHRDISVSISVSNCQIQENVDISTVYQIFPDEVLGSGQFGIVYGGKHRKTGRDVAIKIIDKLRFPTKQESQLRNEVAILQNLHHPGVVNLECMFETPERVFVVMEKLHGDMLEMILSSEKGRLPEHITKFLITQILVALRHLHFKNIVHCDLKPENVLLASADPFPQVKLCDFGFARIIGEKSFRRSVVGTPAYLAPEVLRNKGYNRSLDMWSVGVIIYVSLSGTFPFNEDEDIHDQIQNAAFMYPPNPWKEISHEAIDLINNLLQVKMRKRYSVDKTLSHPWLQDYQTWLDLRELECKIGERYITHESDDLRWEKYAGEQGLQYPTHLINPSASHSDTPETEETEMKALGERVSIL
The note with it: at 0.1 µM.

Test [9] addresses T2, Serine/threonine-protein kinase D1 (Homo sapiens). To be noted: at 1 µM.
For test [10], the target named is T3, Serine/threonine-protein kinase D2 (Homo sapiens) (UniProt Q9BZL6).
T3 sequence (whole entry): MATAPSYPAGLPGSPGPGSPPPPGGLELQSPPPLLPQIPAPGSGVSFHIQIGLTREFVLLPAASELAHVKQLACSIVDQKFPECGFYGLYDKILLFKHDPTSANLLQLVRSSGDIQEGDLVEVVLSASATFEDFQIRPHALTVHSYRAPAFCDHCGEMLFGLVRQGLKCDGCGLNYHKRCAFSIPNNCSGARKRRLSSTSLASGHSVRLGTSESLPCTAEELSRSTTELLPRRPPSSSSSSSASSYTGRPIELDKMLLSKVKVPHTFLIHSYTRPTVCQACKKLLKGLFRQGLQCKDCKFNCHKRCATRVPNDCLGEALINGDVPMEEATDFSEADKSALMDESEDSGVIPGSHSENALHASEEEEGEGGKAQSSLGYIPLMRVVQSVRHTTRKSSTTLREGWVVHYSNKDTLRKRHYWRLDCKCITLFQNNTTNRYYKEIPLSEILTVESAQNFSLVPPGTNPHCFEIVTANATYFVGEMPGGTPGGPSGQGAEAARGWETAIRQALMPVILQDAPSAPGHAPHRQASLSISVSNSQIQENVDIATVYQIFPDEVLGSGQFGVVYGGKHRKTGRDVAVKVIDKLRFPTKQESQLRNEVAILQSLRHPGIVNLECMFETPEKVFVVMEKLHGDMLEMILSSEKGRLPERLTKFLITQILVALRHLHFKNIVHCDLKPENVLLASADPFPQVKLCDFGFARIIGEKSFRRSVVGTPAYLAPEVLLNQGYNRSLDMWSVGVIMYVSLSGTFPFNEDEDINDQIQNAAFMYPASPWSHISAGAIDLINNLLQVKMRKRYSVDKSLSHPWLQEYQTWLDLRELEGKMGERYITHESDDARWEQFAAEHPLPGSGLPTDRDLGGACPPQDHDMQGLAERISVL
To be noted: at 0.1 µM.

For test [11], the target named is T3, Serine/threonine-protein kinase D2 (Homo sapiens). The note with it: at 1 µM.
Test [12] has as its target T4, Serine/threonine-protein kinase D3 (Homo sapiens) (UniProt O94806).
T4 sequence (whole entry): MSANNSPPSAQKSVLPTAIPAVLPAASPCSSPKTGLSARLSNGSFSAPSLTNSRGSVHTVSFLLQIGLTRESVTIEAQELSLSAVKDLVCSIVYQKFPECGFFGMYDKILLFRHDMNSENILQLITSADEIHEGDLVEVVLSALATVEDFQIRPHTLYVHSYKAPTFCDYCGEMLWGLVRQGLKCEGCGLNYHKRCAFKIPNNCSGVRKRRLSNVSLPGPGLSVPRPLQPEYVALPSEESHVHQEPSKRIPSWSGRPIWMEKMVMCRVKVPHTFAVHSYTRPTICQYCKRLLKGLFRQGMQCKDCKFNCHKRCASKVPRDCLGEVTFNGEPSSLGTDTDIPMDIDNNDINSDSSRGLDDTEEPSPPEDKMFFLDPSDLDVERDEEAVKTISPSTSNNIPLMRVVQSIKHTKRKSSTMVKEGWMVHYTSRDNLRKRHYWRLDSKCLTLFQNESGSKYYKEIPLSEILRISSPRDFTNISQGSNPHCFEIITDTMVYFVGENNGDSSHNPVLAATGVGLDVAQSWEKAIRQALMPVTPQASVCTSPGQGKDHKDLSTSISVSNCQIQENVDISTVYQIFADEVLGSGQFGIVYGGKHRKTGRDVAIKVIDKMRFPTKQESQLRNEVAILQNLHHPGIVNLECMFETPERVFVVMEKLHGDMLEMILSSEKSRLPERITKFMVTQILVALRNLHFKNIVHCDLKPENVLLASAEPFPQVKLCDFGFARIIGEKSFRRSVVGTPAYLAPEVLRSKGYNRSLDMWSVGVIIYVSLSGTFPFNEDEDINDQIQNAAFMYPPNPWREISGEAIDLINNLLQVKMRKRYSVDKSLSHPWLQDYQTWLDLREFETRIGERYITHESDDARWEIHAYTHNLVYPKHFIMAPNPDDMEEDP
To be noted: at 0.1 µM.

For test [13], the target named is T4, Serine/threonine-protein kinase D3 (Homo sapiens). To be noted: at 1 µM.
Test [14] has as its target T5, cGMP-dependent protein kinase 1 (Homo sapiens) (UniProt Q13976).
T5 sequence (whole entry): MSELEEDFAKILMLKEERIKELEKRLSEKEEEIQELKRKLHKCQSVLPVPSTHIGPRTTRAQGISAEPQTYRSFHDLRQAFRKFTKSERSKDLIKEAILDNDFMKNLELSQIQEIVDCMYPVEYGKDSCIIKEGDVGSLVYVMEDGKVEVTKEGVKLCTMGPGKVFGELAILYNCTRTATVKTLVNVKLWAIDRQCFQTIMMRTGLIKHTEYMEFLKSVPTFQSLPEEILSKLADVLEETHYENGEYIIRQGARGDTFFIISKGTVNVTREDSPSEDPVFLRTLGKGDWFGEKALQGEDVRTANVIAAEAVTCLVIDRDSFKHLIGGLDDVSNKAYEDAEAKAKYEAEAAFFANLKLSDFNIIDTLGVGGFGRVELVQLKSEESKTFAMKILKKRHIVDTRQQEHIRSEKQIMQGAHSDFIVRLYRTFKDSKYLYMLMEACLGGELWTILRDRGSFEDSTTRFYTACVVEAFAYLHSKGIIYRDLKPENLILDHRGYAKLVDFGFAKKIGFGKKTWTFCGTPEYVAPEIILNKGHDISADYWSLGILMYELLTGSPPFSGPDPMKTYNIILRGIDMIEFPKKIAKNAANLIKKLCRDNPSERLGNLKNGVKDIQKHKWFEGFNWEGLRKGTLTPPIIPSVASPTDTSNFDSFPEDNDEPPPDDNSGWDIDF
To be noted: at 0.1 µM.

The target of test [15] is T5, cGMP-dependent protein kinase 1 (Homo sapiens). The note with it: at 1 µM.
Test [16] addresses T6, cGMP-dependent protein kinase 2 (Homo sapiens) (UniProt Q13237).
T6 sequence (whole entry): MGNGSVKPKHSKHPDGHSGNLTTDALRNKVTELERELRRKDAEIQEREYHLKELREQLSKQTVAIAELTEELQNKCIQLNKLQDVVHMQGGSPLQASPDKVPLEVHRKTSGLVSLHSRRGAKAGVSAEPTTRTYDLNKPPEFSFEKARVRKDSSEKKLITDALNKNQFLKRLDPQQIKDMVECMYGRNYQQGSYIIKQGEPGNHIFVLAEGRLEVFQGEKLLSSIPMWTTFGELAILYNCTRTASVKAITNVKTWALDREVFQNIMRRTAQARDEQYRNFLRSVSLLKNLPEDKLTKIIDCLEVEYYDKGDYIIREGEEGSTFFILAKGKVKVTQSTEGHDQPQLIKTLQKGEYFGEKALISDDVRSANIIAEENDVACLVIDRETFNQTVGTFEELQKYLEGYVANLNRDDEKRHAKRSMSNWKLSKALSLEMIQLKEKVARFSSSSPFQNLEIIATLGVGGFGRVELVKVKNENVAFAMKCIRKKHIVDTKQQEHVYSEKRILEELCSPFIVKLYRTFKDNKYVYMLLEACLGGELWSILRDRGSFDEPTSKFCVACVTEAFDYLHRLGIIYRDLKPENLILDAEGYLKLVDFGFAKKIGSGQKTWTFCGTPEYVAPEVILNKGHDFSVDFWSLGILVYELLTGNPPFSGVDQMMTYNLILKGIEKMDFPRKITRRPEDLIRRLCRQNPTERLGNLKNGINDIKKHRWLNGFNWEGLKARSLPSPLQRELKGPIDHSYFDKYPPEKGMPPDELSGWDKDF
The note with it: at 0.1 µM.

In test [17] the target is T6, cGMP-dependent protein kinase 2 (Homo sapiens). The note with it: at 1 µM.
Test [18] addresses T7, cAMP-dependent protein kinase catalytic subunit PRKX (Homo sapiens) (UniProt P51817).
T7 sequence (whole entry): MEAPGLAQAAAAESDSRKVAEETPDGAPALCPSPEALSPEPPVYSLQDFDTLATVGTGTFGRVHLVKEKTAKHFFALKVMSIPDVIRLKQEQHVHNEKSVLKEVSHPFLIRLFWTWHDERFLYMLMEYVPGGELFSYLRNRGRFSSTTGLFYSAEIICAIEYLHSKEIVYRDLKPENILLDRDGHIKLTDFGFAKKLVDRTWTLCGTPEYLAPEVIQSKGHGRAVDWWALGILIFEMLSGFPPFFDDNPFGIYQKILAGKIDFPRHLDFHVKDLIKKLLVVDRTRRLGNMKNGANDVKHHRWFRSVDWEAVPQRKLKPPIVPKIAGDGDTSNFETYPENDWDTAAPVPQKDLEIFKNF
The note with it: at 0.1 µM.

Test [19] has as its target T7, cAMP-dependent protein kinase catalytic subunit PRKX (Homo sapiens). To be noted: at 1 µM.
In test [20] the target is Rho-associated protein kinase 1 (Homo sapiens) (UniProt Q13464). To be noted: at 0.1 µM.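 Further: values are mean percent inhibition of ROCK1.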
Chain of Rho-associated protein kinase 1 (Homo sapiens) (Q13464 2-1354 limits assumed): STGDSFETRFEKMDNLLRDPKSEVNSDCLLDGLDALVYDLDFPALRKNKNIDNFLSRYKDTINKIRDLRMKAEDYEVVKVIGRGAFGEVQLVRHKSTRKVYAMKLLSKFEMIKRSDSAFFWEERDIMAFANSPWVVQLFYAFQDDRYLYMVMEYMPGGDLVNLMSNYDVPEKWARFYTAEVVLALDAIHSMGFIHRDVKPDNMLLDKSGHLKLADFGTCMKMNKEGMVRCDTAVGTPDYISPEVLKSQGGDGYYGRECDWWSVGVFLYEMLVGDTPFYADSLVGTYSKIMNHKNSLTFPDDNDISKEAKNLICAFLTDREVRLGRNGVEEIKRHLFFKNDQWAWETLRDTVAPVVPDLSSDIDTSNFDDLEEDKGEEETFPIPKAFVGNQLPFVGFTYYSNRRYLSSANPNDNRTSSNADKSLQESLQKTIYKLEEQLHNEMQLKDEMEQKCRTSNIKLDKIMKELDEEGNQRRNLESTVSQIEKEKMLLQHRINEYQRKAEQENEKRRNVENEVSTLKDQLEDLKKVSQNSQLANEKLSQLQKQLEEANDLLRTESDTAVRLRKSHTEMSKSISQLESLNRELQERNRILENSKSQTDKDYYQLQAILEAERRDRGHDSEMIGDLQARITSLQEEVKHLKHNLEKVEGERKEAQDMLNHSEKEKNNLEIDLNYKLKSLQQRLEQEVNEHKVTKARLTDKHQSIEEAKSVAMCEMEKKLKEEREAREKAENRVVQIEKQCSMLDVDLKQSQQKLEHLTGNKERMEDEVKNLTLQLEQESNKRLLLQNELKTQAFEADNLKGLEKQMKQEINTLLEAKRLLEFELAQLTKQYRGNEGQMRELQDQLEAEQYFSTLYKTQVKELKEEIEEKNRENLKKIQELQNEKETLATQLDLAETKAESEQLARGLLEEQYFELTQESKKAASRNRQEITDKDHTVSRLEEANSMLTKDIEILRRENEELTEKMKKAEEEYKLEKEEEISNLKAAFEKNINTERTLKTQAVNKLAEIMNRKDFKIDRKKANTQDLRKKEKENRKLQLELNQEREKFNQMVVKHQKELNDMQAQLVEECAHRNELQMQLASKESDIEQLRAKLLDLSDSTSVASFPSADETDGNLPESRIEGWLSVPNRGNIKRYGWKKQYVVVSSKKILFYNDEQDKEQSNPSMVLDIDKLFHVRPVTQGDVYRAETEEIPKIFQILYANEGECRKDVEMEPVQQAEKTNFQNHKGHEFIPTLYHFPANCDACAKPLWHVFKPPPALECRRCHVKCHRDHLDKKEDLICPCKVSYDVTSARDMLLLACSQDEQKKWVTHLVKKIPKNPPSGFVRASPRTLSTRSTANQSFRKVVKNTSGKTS

Chain of Protein kinase C beta type (Homo sapiens) (P05771 2-671 limits assumed): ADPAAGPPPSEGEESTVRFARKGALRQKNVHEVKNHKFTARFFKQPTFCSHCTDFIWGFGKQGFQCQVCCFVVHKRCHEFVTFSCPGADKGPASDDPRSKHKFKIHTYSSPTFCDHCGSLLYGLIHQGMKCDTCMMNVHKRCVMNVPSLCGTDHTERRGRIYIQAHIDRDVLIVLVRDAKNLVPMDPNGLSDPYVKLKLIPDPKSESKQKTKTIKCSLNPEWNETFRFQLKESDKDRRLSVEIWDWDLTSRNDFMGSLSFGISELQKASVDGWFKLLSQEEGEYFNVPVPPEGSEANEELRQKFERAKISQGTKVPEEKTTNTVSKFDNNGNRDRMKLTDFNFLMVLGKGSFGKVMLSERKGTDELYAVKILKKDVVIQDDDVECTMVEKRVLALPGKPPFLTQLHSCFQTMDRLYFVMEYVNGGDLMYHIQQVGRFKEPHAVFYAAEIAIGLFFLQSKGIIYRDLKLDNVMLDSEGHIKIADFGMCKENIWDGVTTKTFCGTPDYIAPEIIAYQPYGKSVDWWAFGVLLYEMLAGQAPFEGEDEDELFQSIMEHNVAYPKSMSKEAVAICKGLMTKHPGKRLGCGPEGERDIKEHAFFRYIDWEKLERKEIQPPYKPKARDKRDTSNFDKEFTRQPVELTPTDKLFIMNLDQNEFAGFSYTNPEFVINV
Chain of Protein kinase C theta type (Homo sapiens) (Q04759 whole entry, looked up): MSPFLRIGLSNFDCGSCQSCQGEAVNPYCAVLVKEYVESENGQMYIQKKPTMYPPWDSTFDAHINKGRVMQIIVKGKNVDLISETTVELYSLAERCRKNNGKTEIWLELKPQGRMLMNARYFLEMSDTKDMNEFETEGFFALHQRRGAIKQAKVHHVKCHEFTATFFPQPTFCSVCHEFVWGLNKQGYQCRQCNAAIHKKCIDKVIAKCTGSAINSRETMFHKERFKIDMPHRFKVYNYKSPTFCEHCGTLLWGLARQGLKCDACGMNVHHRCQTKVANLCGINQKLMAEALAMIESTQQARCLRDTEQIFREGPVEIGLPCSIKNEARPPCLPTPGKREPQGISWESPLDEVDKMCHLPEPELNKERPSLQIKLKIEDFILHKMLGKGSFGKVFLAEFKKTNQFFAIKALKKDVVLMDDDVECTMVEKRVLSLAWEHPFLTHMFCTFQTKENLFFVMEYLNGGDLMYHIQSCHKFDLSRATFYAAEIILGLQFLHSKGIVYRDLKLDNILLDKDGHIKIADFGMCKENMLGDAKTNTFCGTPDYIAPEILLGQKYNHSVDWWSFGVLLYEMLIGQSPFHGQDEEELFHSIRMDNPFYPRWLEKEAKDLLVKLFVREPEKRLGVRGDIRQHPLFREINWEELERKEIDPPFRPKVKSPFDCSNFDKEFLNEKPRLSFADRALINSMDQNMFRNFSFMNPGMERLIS

As for `NS(=O)(=O)c1ccc(Nc2ncc(-c3ccccc3)o2)cc1`, the inhibition in test [1] is 2.49%; in test [2] it was 2.01%; in test [3], 1.3%; in test [4], 1.68%; in test [5], 3.14%; in [6], 0.96%. For the same molecule, the inhibition in test [7] is 2.07%; in [8], 3.47%; in test [9] it was 6.2%; in test [10], 2.92%; in test [11], 5.55%; in [12] it was 3.51%. Besides, the inhibition in [13] came to 5.97%; in [14], 1.9%; in [15] it was 4.85%; in test [16], 2.69%; in test [17] it was 3.98%; in test [18] it was 2.08%. Moreover, the inhibition amounted to 2.5% in test [19] and 0.63% in test [20].

As for `Fc1ccc(-c2nn3ccccc3c2-c2ccncc2)cc1`, the inhibition in [1] is 2.4%; in [2] it was 0.48%; in [3], 3.99%; in test [4], 0.74%; in test [5], 2.07%; in [6], 1.95%. Also, the inhibition in [7] was 10.9%; in test [8], 1.78%; in test [9], 6.49%; in [10] it was 1.93%; in [11], 5.87%; in test [12], 3.07%. For the same molecule, the inhibition in [13] was 4.89%; in [14], 3.89%; in test [15], 5.24%; in test [16], 2.4%; in test [17], 3.57%; in test [18] it was 1.41%. Further, the values for the inhibition in test [19] and in test [20] were 3.65% and 5.05%, respectively.
